Screening results (PubChem)
AMA1 RON2 block – disrupts binding of P. falciparum AMA1 to RON2. AlphaScreen AMA1-biotinylated RON2 peptide binding. Potency, µM (series often up to 58.2 µM), inactives show at the highest dose activity change, negative = inhibition, usual class: inhibitors. actives 0.2% (n = 360,000);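 also: potency is read from the fitted curve at half-maximal effect; 0% = vehicle wells and -100% = peptide control; nearly all actives have a fitted effect of over 45% in size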
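AMA1 (3D7) with his tag at 25 nM final met compounds first, then biotinylated RON2 peptide at 25 nM; detection used donor plus acceptor beads, 10 µg/mL apiece, read by AlphaScreen after 30 min at room temperature.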
AmpC detergent – inhibitors of E. coli AmpC beta-lactamase with detergent; P00811; AmpC hydrolysis of nitrocefin, absorbance 480 nm, 0.01% Triton; Potency, µM (titrated, usually from 114 µM), for inactives: top-dose activity change, negative = inhibition, usual class: inhibitors; actives 0.041% (n = 370,000); AID 485294;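 also: potency is read from the fitted curve at half-maximal effect; 0% = no-compound wells and -100% = no-enzyme wells; nearly all actives have a fitted effect of over 25% in size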
Target sequence (P00811 whole entry, looked up): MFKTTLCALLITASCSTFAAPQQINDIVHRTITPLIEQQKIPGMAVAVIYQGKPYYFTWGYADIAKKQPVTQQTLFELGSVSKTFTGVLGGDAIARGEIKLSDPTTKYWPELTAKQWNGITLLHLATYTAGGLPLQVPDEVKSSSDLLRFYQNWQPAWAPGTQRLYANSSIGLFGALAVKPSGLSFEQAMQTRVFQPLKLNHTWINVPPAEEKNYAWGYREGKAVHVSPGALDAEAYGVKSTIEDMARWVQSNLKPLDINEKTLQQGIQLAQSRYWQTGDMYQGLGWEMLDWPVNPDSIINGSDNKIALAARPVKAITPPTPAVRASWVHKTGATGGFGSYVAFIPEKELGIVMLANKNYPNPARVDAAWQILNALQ
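AmpC (5.3 nM in the dispensed reagent) in 20 mM phosphate pH 7.0 with 0.01% (detergent screen) or 0.0001% Triton X-100 was preincubated with compounds for 15 min at room temperature. Nitrocefin was then added from an 800 uM solution, and hydrolysis was followed at 480 nm.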
SARS PLP yeast – SARS-CoV PLP inhibition in yeast; S. cerevisiae expressing SARS-CoV PLpro, growth rescue; Potency, µM (doses to about 32.9 µM), for inactives: top-dose activity, positive = growth rescue, usual class: activators; actives 0.19% (n = 330,000); calls by dose curve; also: potency is read from the fitted curve at half-maximal effect; 0% is about no effect; nearly all actives have a fitted effect of over 55% in size
AmpC no deterg – blocks E. coli AmpC beta-lactamase in detergent-free assay; P00811; AmpC nitrocefin hydrolysis, absorbance 480 nm, 0.0001% Triton; Potency, µM (doses to about 57.1 µM), for the others: at the top dose activity change, negative = inhibition, usual class: inhibitors; actives 0.52% (n = 330,000);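 also: potency is read from the fitted curve at half-maximal effect; plate controls were no compound for no effect and no enzyme for full effect; nearly all actives have a fitted effect of over 20% in size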
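AmpC (5.3 nM in the dispensed reagent) in 20 mM phosphate pH 7.0 with 0.01% (detergent screen) or 0.0001% Triton X-100 was preincubated with compounds for 15 min at room temperature. Nitrocefin was then added from an 800 uM solution, and hydrolysis was followed at 480 nm.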
Cycloheximide cs – affects cycloheximide protein synthesis inhibition readout, counter-screen; cell reporter, cycloheximide protein synthesis inhibition counterscreen; max response, %; actives 12% (n = 300,000); in the data active = max response mostly above about 13%, no sharp cut-off; inactive = mostly below about 14%; also: read at 38.3 µM for the half of the compounds with a filed dose; 0% is about no effect
Shiga inhibitor – inhibitors of Shiga toxin in Vero cells. Vero cells, Shiga toxin protein synthesis inhibition reporter. inhibition, % at 38.7 µM. actives 9.2% (n = 290,000); in the data active = inhibition mostly above about 28%, no sharp cut-off; inactive = mostly below about 43%; also: 0% is about no effect
* hit, by the source's call; ? = inconclusive; · = no result shown; [ ] = dose if it differs, or a comment. This is one part of a sample in which hits are shown more often than they occur. Unless noted, calls follow the shape of the dose curve; as a rule, active = well fitted curve in the direction sought with a large enough effect; inconclusive = small, poorly fitted or top-dose-only effect, or another doubt; inactive = no such curve, though single readings can be large; an effect the other way counts as inactive or inconclusive.

SMILES	AMA1 RON2 block	AmpC detergent	SARS PLP yeast	AmpC no deterg	Cycloheximide cs	Shiga inhibitor
Cc1ccc(-n2nc(C)c3c(C)cc(=O)[nH]c32)cc1	-2%	0%	2%	-9%	21*	32
CC(=O)c1cccc(NC(=S)NCc2ccco2)c1	-2%	0%	0%	-40%	1	10
COc1cccc(C(=O)NCCS(=O)(=O)NCCc2ccccc2)c1	-15%	-15%	1%	-23%	·	·
COc1cc(OC)cc(C(=O)Nc2cc(-c3nc4ccccc4s3)ccc2OC)c1	·	0%	·	·	·	·
COc1ccc2nc(NC(=O)CSc3cn[nH]n3)sc2c1	97%	-5%	12%	-37%	43*	66*
CCOCCCn1c(SCC(=O)NCc2ccco2)nc2c(sc3ccccc32)c1=O	9%	?	6%	33%	32*	46
COc1cc2c(cc1OC)CN(C(=O)CN1C(=O)c3ccc([N+](=O)[O-])cc3C1=O)CC2	-23%	1%	0%	9%	·	·
CCn1nccc1C(=O)Nc1ccc(C)c(C)c1	-1%	-13%	-8%	-31%	34*	62*
CCOC(=O)c1sc(N)c(C(=O)OC)c1C	-11%	3%	-3%	-12%	33*	64*
C=CCOc1ccccc1CNc1cccc(F)c1	-7%	-3%	7%	-29%	-1	-9
Cc1ccc(C(=O)O/N=C(\N)c2ccc(Br)cc2)cc1	-14%	0%	-5%	-10%	33*	60*
Cc1cccc(NC(=S)NC(C)CCc2ccccc2)c1 (stereo not drawn)	8%	0%	-76%	-21%	-2	0
CC1CCCN(C(=O)CNC(=O)c2ccco2)C1 (stereo not drawn)	0%	-5%	4%	-9%	33*	53*
CC(=O)Nc1ccc(C(=O)CSc2ncn(-c3ccccc3)n2)cc1	8%	4%	-6%	2%	23*	8
CC(Oc1ccccc1)C(=O)Nc1ccc(NC(=O)c2ccccc2)cc1 (stereo not drawn)	-3%	-3%	0%	-9%	-4	-9
COCCCNC(=O)c1cc2cc3cc(OC)ccc3nc2o1	6%	2%	-5%	-6%	20*	19
CC(C)Cn1c(/C=C/c2ccco2)nc2ccccc21	2%	-13%	-28%	-42%	19*	33
CCCCOc1ccc(-c2nnn(CCC(=O)N3CCOCC3)n2)cc1	-15%	-13%	-2%	127%	36*	78*
O=[N+]([O-])c1ccc(NN=Cc2cccc3ccccc23)nc1	58%	·	·	·	·	·
O=C(/C=C/c1cccs1)c1ccc([N+](=O)[O-])cc1	-9%	-10%	-3%	-16%	1	9
COc1ccc2cc3cc(C(=O)NCCCN4CCc5ccccc5C4)sc3nc2c1	0%	-6%	9%	-19%	35*	71*
O=C1CNC(=O)/C(=C\c2ccc(F)cc2)N1	10%	-13%	0%	-6%	-3	-5
CC(C)NCC(O)COc1ccc(COCCOC(C)C)cc1 (stereo not drawn)	16%	·	·	·	11	28*
Nc1ccc(-c2cc3ccccc3oc2=O)cc1	0%	0%	-1%	-14%	-6	-14
Cn1cc(C(=O)N/N=C/C(Br)=C\c2ccccc2)ccc1=O	16%	-2%	-10%	-39%	-1	-4
SMILES	AMA1 RON2 block	AmpC detergent	SARS PLP yeast	AmpC no deterg	Cycloheximide cs	Shiga inhibitor
O=C(NC(=S)NNC(=O)c1ccccc1O)c1ccc(F)cc1	-39%	-8%	3%	-20%	6	·
COC(=O)[C@@]1(Cc2ccc(F)cc2)[C@H]2c3cc(C(=O)N4CCCC4)n(Cc4ccc(S(C)(=O)=O)cc4)c3C[C@H]2CN1C(=O)c1ccccc1	-10%	·	·	·	·	·
CCCCCNC(=O)C(C1CC1)n1c(=O)c(-c2ccco2)nc2ccccc21 (stereo not drawn)	5%	·	·	·	·	·
COC(=O)C(C)n1cnc2c(nnn2-c2cccc(OC)c2)c1=O (stereo not drawn)	0%	0%	3%	1%	20*	41*
NS(=O)(=O)c1ccc(N2C(=O)C(=O)/C(=C(/O)c3ccccc3)C2c2ccc(Cl)cc2)cc1 (stereo not drawn)	-9%	-2%	1%	-46%	11*	25
CCN1CCN(C(=O)CCc2nnc(CCCCc3ccccc3)o2)[C@@H](C)C1=O	-8%	5%	1%	45%	10	23
COc1cccc(Nc2nc(N)nc(CCl)n2)c1	7%	4%	-1%	-26%	57*	146*
O=C(Nc1cccc(-n2cnnn2)c1)c1cc(Cl)ccc1Cl	-8%	2%	-2%	-25%	-2	-8
Cc1nc2nc(NC(=O)c3ccco3)nn2c(C)c1Cl	-15%	-15%	-1%	-3%	9	43*
Cc1ccccc1NC(=O)c1sc2nc(N3CCOCC3)c3c(c2c1N)CCCC3	14%	-8%	0%	-17%	19*	22
CCN(CC1CCCO1)C(=O)c1cc(COc2ccccc2SC)on1 (stereo not drawn)	-14%	-6%	-2%	63%	55*	82*
O=C(Nc1cccc(F)c1)c1ccc(CSc2ccccc2)o1	11%	9%	-65%	-29%	55*	95*
O=C(COc1ccc(Cl)cc1Cl)NCc1ccncc1	3%	-4%	14%	20%	5	-1
CCCNC(=O)COC(=O)c1ccccc1C(=O)c1ccc(Cl)c([N+](=O)[O-])c1	13%	?	2%	9%	60*	41
Cc1ccc(C(=O)Nc2ccccc2[N+](=O)[O-])cc1S(=O)(=O)N1CCOCC1	-4%	-2%	-3%	48%	11	20
COc1ccc(-c2cc(=O)c3cc(OCC(=O)OC(C)C)ccc3o2)cc1	·	2%	·	·	·	·
CN1CCN(C(=O)c2cc(-c3ccco3)on2)CC1	-2%	1%	5%	-4%	15*	36
COCCNC(=S)Nc1cc(OC)c(NC(=O)c2ccco2)cc1OC	-7%	-1%	-2%	48%	22*	27
COc1ccccc1-c1cnn2c(NCCc3ccccc3)cc(C)nc12	96%	1%	-2%	-19%	34*	75*
COc1ccc(NC(=O)c2c(N)cnn2C)cc1	-6%	?	-1%	-8%	18*	25
Cc1cc(Cl)n2c(nc3cc(F)c(F)cc32)c1C#N	8%	3%	-18%	-15%	-4	-27
